The text below walks through data of publication PMC5540273 (PLoS ONE, 2017).

Some test systems named below: BMX; BRAF; BRSK1; BRSK2; BTK; BUB1; CAMK1B; CAMK1D; CAMK1G.
Common to all, as to conditions: concentration: 1 μM, replicates: in singlicate; n = 1
The test system of a further assay is T1, BRK.
T1 construct: gene PTK6
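Note: KINOMEscan kinase panel screen.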

For `COc1cc2c(cc1OCCN1CCNCC1)ncc1c3ccc(C#N)cc3[nH]c21`, the “%Inh” value is 17% in the assay on BMX; 28% in the assay on BRAF; 0% with BRK; 25% in the assay with BRSK1; 0% with BRSK2; 2% in the assay with BTK. Moreover, the “%Inh” value is 99% in the assay with BUB1, 28% in the assay with CAMK1B, 30% in the assay with CAMK1D and 14% in the assay on CAMK1G.
Turning to `NCCCC(NC(=O)c1cc(Br)c(-c2ccnc3[nH]ccc23)s1)c1ccccc1.O=C(O)C(F)(F)F.O=C(O)C(F)(F)F` (stereo not shown) [GSK1287544], the “%Inh” value in the assay with BMX was found to be 7%; in the assay with BRAF it was 0%; with BRK, 3%; in the assay on BRSK1 it was 28%; in the assay on BRSK2 it was 0%; with BTK, 0%. Moreover, the “%Inh” value with BUB1 worked out at 21%; with CAMK1B, 10%; with CAMK1D it was 18%; in the assay with CAMK1G, 0%.
`COc1ccc(Nc2nccc(NCCNC(=O)c3cc4ccccc4s3)n2)cc1` [GSK1379896]: the “%Inh” value with BMX amounted to 17%; with BRAF, 0%; in the assay on BRK it was 1%; in the assay on BRSK1 it was 6%; in the assay on BRSK2, 0%; in the assay on BTK it was 0%. Also, the “%Inh” value in the assay on BUB1 is given as 9%; in the assay on CAMK1B, 39%; in the assay on CAMK1D it was 6%; in the assay with CAMK1G, 0%.
For the molecule `Clc1ccc(-c2nn3ncccc3c2-c2ccnc(Nc3ccc4c(c3)OCCO4)n2)cc1` [GW829116], the “%Inh” value turned out to be 0% with BMX; 52% in the assay on BRAF; 0% with BRK; 0% in the assay with BRSK1; 0% with BRSK2; 0% in the assay on BTK. Further, the “%Inh” value in the assay with BUB1 turned out to be 93.1%; in the assay with CAMK1B it was 0%; with CAMK1D, 0%; in the assay on CAMK1G, 0%.
As to `O=C(Nc1ccccc1F)NC1CCN(c2ccnc(Nc3ccc(F)cc3)n2)CC1` [GSK1379800], the “%Inh” value with BMX amounted to 3%; in the assay on BRAF, 0%; with BRK it was 0%; in the assay on BRSK1 it was 0%; in the assay with BRSK2, 0%; in the assay with BTK it was 0%. Besides, the “%Inh” value in the assay on BUB1 was found to be 63%; with CAMK1B, 36%; with CAMK1D, 5%; in the assay with CAMK1G it was 0%.
Take `CSc1cccc2c(-c3ccncn3)c(-c3ccc(F)cc3)nn12` [GW514786]: the “%Inh” value with BMX was 14%; in the assay with BRAF, 13%; in the assay with BRK it was 9%; in the assay on BRSK1, 14%; with BRSK2, 0%; in the assay with BTK, 11%. The “%Inh” value with BUB1 is reported as 89%; in the assay on CAMK1B, 0%; in the assay on CAMK1D, 7%; in the assay with CAMK1G, 0%.
Turning to `O=C(Nc1n[nH]c2cc(-c3ccoc3)ccc12)C1CC1` [SB-738481], the “%Inh” value is recorded as 16% in the assay on BMX; 0% in the assay with BRAF; 0% in the assay on BRK; 11% with BRSK1; 0% in the assay on BRSK2; 0% in the assay on BTK. The “%Inh” value with BUB1, in the assay on CAMK1B, in the assay with CAMK1D and with CAMK1G was 0% throughout.
Turning to `c1ccc(-c2cnc3nccnn23)cc1` [AH20685], the “%Inh” value was determined as 0% in the assay with BMX; 33% in the assay with BRAF; 22% with BRK; 0% in the assay with BRSK1; 0% in the assay on BRSK2; 6% in the assay on BTK. Moreover, the “%Inh” value in the assay with BUB1, with CAMK1B, in the assay on CAMK1D and in the assay with CAMK1G was 0% throughout.
Consider `COc1cc(Nc2nccc(N3CCC(NC(=O)Nc4cccc(C(C)=O)c4)C3)n2)cc(OC)c1OC` (stereo not shown) [GSK1379753], for which the “%Inh” value worked out at 1% in the assay on BMX; 0% in the assay with BRAF; 8% in the assay with BRK; 5% in the assay on BRSK1; 0% in the assay on BRSK2; 0% in the assay on BTK. The “%Inh” value is on record as 31% in the assay on BUB1, 0% with CAMK1B, 20% in the assay on CAMK1D and 0% with CAMK1G.
On to `Nc1ncc(-c2ccc3nccc(-c4ccncc4)c3c2)cc1S(=O)(=O)N1CCOCC1` [GSK1627798], for which the “%Inh” value in the assay on BMX is 16%; with BRAF, 15%; in the assay on BRK, 8%; in the assay on BRSK1, 0%; with BRSK2, 0%; in the assay on BTK, 0%. Besides, the “%Inh” value in the assay on BUB1 came to 12%; in the assay on CAMK1B it was 0%; with CAMK1D, 36%; in the assay on CAMK1G it was 16%.
Consider `Fc1ccc(-c2ncn(C3CCNCC3)c2-c2ccnc(Oc3ccc(-c4ccccc4)cc3)n2)cc1` [SB-245391], for which the “%Inh” value came out at 0% with BMX; 23% with BRAF; 7% in the assay with BRK; 14% in the assay on BRSK1; 16% in the assay with BRSK2; 57% in the assay on BTK. Moreover, the “%Inh” value is given as 20% with BUB1, 4% with CAMK1B, 30% with CAMK1D and 4% in the assay on CAMK1G.
Regarding `Cc1ccc(F)c(C(=O)Nc2cccc(-c3nn4ccccc4c3-c3ccnc(Nc4cccc(F)c4)n3)c2)c1F` [GSK361061], the “%Inh” value in the assay on BMX was determined as 48%; with BRAF it was 68%; with BRK, 74%; with BRSK1, 12%; with BRSK2 it was 0%; in the assay with BTK, 0%. The “%Inh” value in the assay with BUB1 is listed as 42%; in the assay with CAMK1B, 0%; in the assay on CAMK1D it was 18%; in the assay on CAMK1G it was 12%.
For `CCCCc1nn2ncccc2c1-c1ccnc(Nc2ccc(N3CCN(C)CC3)cc2)n1` [GW684941], the “%Inh” value was found to be 53% in the assay on BMX; 86% in the assay with BRAF; 69% with BRK; 3% with BRSK1; 0% with BRSK2; 57% in the assay with BTK. In addition, the “%Inh” value came out at 93.3% in the assay with BUB1, 25% in the assay on CAMK1B, 0% in the assay on CAMK1D and 0% with CAMK1G.
With `COc1ccc(-c2coc3ccc(-c4nnc(SCc5ccc(OC)c(C(F)(F)F)c5)o4)cc23)cc1`, the “%Inh” value with BMX was found to be 29%; in the assay on BRAF, 0%; in the assay with BRK, 0%; with BRSK1 it was 0%; in the assay on BRSK2, 13%; in the assay on BTK, 0%. The “%Inh” value worked out at 0% in the assay with BUB1, 8% with CAMK1B, 14% with CAMK1D and 3% in the assay on CAMK1G.
Turning to `CN(C)Cc1ccc(-c2ccc3c(Nc4ccc(Oc5ccccn5)cc4)ccnc3c2)o1` [GW567148], the “%Inh” value in the assay on BMX is given as 12%; in the assay with BRAF it was 1%; in the assay with BRK it was 95.2%; with BRSK1, 0%; in the assay on BRSK2 it was 0%; with BTK, 74%. The “%Inh” value in the assay with BUB1, with CAMK1B, in the assay on CAMK1D and with CAMK1G was 0% throughout.
On to `CN1CCN(Cc2cccc(-c3ccc4c(Nc5ccc(Oc6ccccc6)cc5)ccnc4c3)c2)CC1` [GW578342], for which the “%Inh” value in the assay with BMX turned out to be 20%; in the assay with BRAF, 0%; with BRK, 90.2%; in the assay on BRSK1, 0%; in the assay with BRSK2, 1%; in the assay on BTK it was 90.8%. The “%Inh” value with BUB1 was 35%; in the assay with CAMK1B, 10%; in the assay with CAMK1D, 7%; in the assay with CAMK1G, 0%.
